# Experimental data taken from the supplement of paper PMC6555819.
# What was measured:
# Experiment in all cases: PBM binding z-score (relative to random genomic background probes); higher = stronger binding; sequences stand for … in GC…GCGATTGACAGCGTAGAATGAAGG
# [1] = tested on: FXR:RXRa (NR concentration 270 nM, RXRa partner concentration 90 nM)
# Summary of the method: (§1)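 Binding z-scores were set against random background probes. The data came from custom Agilent 4×180K protein-binding microarrays carrying double-stranded probes with 34-nt variable regions, incubated 1 h with ligand-free nuclear receptor dimers. Partner-specific antibodies detected binding, and scanned fluorescence was regression-normalized.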
# [2] = tested on: LXRa:RXRa (NR concentration 270 nM, RXRa partner concentration 90 nM)
# Summary of the method: as §1
# [3] = tested on: LXRa homodimer (NR concentration 270 nM)
# Summary of the method: as §1
# [4] = tested on: LXRb:RXRa (NR concentration 270 nM, RXRa partner concentration 90 nM)
# Summary of the method: as §1
# [5] = tested on: LXRb homodimer (NR concentration 270 nM)
# Summary of the method: as §1
# [6] = tested on: PPARa:RXRa (NR concentration 270 nM, RXRa partner concentration 90 nM)
# Summary of the method: as §1
# [7] = tested on: PPARg:RXRa (NR concentration 180 nM, RXRa partner concentration 90 nM)
# Summary of the method: as §1
# [8] = tested on: PPARg:RXRa 270nM:90nM, anti-RXR (NR concentration 270 nM, RXRa partner concentration 90 nM)
# Summary of the method: as §1
# [9] = tested on: PPARg:RXRa 30nM:10nM, anti-RXR (NR concentration 30 nM, RXRa partner concentration 10 nM)
# Summary of the method: as §1
# [10] = tested on: PPARg:RXRa 90nM:30nM, anti-RXR (NR concentration 90 nM, RXRa partner concentration 30 nM)
# Summary of the method: as §1
Sequence,PBM binding z-score [1],PBM binding z-score [2],PBM binding z-score [3],PBM binding z-score [4],PBM binding z-score [5],PBM binding z-score [6],PBM binding z-score [7],PBM binding z-score [8],PBM binding z-score [9],PBM binding z-score [10]
GCTAGTAGGCCATTTGGGTCACTCAATGACGGGC,-0.0419,-0.00892,-0.666,-0.044,-0.894,1.98,2.27,2.41,0.459,1.79
CAAACTAGGTAACGAAAGGTCAAAGTCGAATGAC,4.96,7.4,6.74,6.41,2.26,5.8,6.82,6.42,3.66,5.76
TGAACGAGGTTATAAGATCAGGGAACGTTGCAAA,1.41,1.2,-0.217,1.08,-0.589,2.56,1.16,1.5,0.646,1.06
GATACAGGTTCAAGGCCAGAGTACGCGTATTGAT,1.85,1.7,0.305,1.41,-0.271,2.72,1.43,1.64,0.208,1.19
ATCGAAAGGCCGAGGTGAGTATAGAGAAAGGGAA,0.0206,-0.227,-0.447,-0.337,-0.455,-0.0261,0.313,-0.133,-0.0137,-0.154
CGTCCAAGGTCAATGCTAGGGCAGTGAAAGCATT,6.49,4.8,0.528,3.57,0.446,5.03,3.68,4.65,1.05,3.08
ATATGTAGGTCACATCCGGGTCATTCAGGCTATG,4.9,5.58,3.31,4.45,1.88,5.8,9.18,7.48,5.41,7.3
TCTATTAGTTGATTAGGTCAACCGAAACAGCGGA,1.7,2,1.49,2.02,1.35,2.94,1.16,3.19,3.91,3.59
GCTGCTAGGTCAAATGATGGTCAGCTAAAGCTCG,4.42,3.62,0.405,2.44,0.557,3.87,2.82,3.57,0.844,2.69
TGAATGGGGTTATAAGATCAGGGAACGTTGCAAA,3.48,2.4,0.471,4,2,4.74,3.24,3.32,1.77,2.79
TAGCCTAGGTCATGGGCCAGTCTACCACGCGAAC,4.36,3.2,0.0919,2.04,-0.312,4,3.34,3.49,0.699,2.48
CAAACTAGGTCAAGTTCAAAGTCGGTTTGTGCCA,5.99,4.84,4.22,3.64,1.37,5.81,8.91,7.48,5.88,7.46
CAAACTAGGTCACCAAAGGTCAAAGTCGAATGAC,7.53,8.61,8.25,7.82,3.21,6.74,10.1,8.27,6.41,8.55
CCTCGGATGACAGAAGGTCAGAGCTGTCCGCTTT,1.3,1.79,0.493,1.37,0.0484,2.01,0.0217,0.56,-0.64,0.0995
TCGAGTAGGTTACCAATGGGGCATGCAGCTTTCT,-0.0297,0.818,-0.705,0.567,-0.608,1.07,0.261,1.08,0.922,1.1
GCTAGCAGGCAATTTGGGTCACTCAATGACGGGC,0.195,0.398,-0.578,0.171,-0.943,2.23,0.983,0.964,-0.305,0.409
CAAACTAGCTCAAGAGGTCAAAGTCCGCTTCCCG,4.69,5.44,5.42,5.16,1.67,5.04,1.65,3.87,1.52,2.88
GCTTGTAGATCAAGGTTCAGAAAGACTAAGCTAA,-0.0392,0.122,0.0153,0.103,-0.768,2.44,4.87,5.28,3.39,5.82
GGAACGAGGACATTCGAGTTGATAGCATGGCGAT,0.116,-0.183,-0.644,-0.72,-0.703,-0.304,0.664,-0.0182,-0.118,-0.155

Sequence,PBM binding z-score [1],PBM binding z-score [2],PBM binding z-score [3],PBM binding z-score [4],PBM binding z-score [5],PBM binding z-score [6],PBM binding z-score [7],PBM binding z-score [8],PBM binding z-score [9],PBM binding z-score [10]
TCTATTACTTGATTAGGGCAACCGAAACAGCGGA,0.823,0.881,0.41,0.812,0.945,0.975,0.4,1.9,3.76,2.94
AGTCAGAGTTCACTAGGTAACGTAAGATTCAGCT,4.41,4.52,2.25,2.64,0.624,4.54,5.57,5.35,2.12,4.4
CCTACTGGGCCACAAAGGTCATTGATGCCGATAA,4.47,5.11,4.74,4.39,0.772,5.25,6.17,5.75,3.17,5.54
AGAATCAGGTTACCAAAGATCAGGGAAACGCTTG,0.0425,4.27,-0.14,1.12,0.162,1.69,1.24,1.19,0.411,0.466
CCTGCTAGGTCAATGGCCAGCTAAAGCAGCTCGC,3.11,2.72,-0.17,1.39,-0.454,2.73,1.84,2.65,0.293,1.8
CTCGAAAGGTCCGTTGAGGTGAGTATACGGATAA,0.973,-0.377,-0.421,-0.34,-0.666,0.249,-0.102,0.101,-0.184,-0.198
ACTAGCAGGCCAAGTGTGGGTCACTCAAACAAAG,-0.167,0.206,-0.486,0.691,-0.959,2.19,0.66,1.38,-0.102,0.685
ATATGTAAGTTATCGGGTCATTCAGTTTGCGCAT,2.13,2.33,1.43,2.61,1.02,2.93,1.83,2.22,0.702,1.72
ATAAGTAGGTTACATCCGGGTCATTCAGGCTATG,2.43,4.37,1.57,2.84,1.24,4.53,6.68,5.15,3.19,4.37
TCGAGTAGTTTAGGGGCATTCAGAATGGCGTCGA,-0.0607,0.048,-0.581,0.829,-0.452,0.549,-0.393,0.237,0.631,0.559
CCGACTGGGGCAGAAATGTTACCATACCATCCGG,-0.183,-0.371,-0.171,-0.528,-0.781,-0.385,0.729,-0.0813,-0.351,-0.433
TCTCGGAGGACAGGAAGGTCAGAGCTTTCCAGAG,0.736,1.07,0.00105,0.899,-0.565,1.87,-0.0448,1.49,2.39,1.78
TCTCGGAGGACACGAAAGTTCAGAGCTCGACATC,1.03,2.18,2.89,0.952,-0.575,1.14,0.211,1.25,2.34,1.81
ACTTACGGGTCAACGAGGCTATAGCACGCGTATA,7.11,4.24,0.0789,3.85,0.747,5.82,5.21,4.87,1.81,3.64
ACTATTAGTTGAGACGACGGCAACCGATAGGTTG,-0.095,-0.329,-0.396,-0.449,0.14,-0.603,0.568,-0.326,-0.098,-0.21
TAGCCTAGGTCATTCAGGGGCCAGTATTGAAAGC,4.17,3.5,0.907,3.03,0.763,3.43,1.63,2.22,0.291,1.32
TATACAGGGTCAAAAGCCAGAGTACGAATGTCGA,5.93,5.72,1.74,4.3,2.65,5.48,6.57,6.01,3.42,5.08
TCTTGTAGATCAGGCAGGTTAAGAAAGCCTGAGT,0.09,0.00615,-0.308,0.209,-0.455,0.43,-0.505,0.864,2.52,1.62
CCTACTGGGCCAAGGTCATTCATCAGTCAAAGCA,3.63,3.65,1.71,3.07,0.00532,4.07,3.93,4.44,1.62,3.51
